# Screen size: about 410,000 compounds; about 3,100 (0.76%) were called active. Where a call stands in place of a potency, no number is given. Calls follow the shape of the dose curve; as a rule, active = well fitted cell-killing curve with a large enough effect; inactive = no such curve, though single readings can be large or run the other way. For the sample, actives were picked, then their nearest neighbours and some compounds at random.
# Test: qHTS for Inhibitors of TGF-b: Cytotox Counterscreen
# Conditions: HepG2 CAGA-GFP viability, ATP luminescence, 18 h; series mostly up to 46.1 µM
# Outline: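 CellTiter-Glo luminescence gave cytotoxicity after 18 hours at 37 degrees C. The cells were HepG2 CAGA-GFP in 1% FBS DMEM, stimulated with 500 pg/mL TGF-beta after compound addition. %Activity was normalised to no-cell wells (complete cell-killing) and DMSO (no toxicity), and curves were fitted and classified.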
# Potency is read from the fitted curve at half-maximal effect.
row,Compound,Potency
1,CCOC(=O)c1scc(-c2ccccc2)c1S(=O)(=O)Nc1ccccc1F,inactive
2,Cc1ccc(S(=O)(=O)CCC(=O)OCc2ccccc2)cc1,inactive
3,CCOc1cccc2cc(-c3cn4c(n3)sc3cc(C)ccc34)c(=O)oc12,inactive
4,CCOC(=O)c1c(C)[nH]c(C)c1S(=O)(=O)N(C)CC(=O)N1CCN(c2ccccc2)CC1,inactive
5,N#CCC(=O)N/N=C/c1cn(Cc2ccc3ccccc3c2)c2ccccc12,3.55 µM (active)
6,COc1ccc2oc(-c3ccc(C)c(NC(=O)c4sc5ccccc5c4Cl)c3)nc2c1,inactive
7,CCC(C)Nc1oc(-c2ccc(COc3ccc(Cl)cc3)o2)nc1C#N (centres undefined),inactive
8,Cc1cccc(-c2nc(SCc3ccc(Br)cc3)n3[nH]c(=O)cc3n2)c1,inactive
9,O=C(c1ccco1)N(Cc1cccs1)c1ccc(O)cc1,inactive
10,CCOCCCNC(=O)c1cn(CC)c2ccc(S(=O)(=O)N3CCc4ccccc4C3)cc2c1=O,inactive
11,COc1ccc(C(=O)Nc2ccc3nc(N4CCCCC4)cc(C)c3c2)cc1OC,inactive
12,O=C(O)C1=C/C(=C/C=[N+]2c3cc(O)c(O[C@H]4OC(CO)[C@@H](O)[C@@H](O)[C@@H]4O)cc3C[C@@H]2C(=O)[O-])C[C@H](C(=O)O)N1 (some centres undefined),inactive
13,CC(=O)c1ccc(NC(=O)COc2ccccc2-c2nc(-c3ccccc3)no2)cc1,inactive
14,COc1ccc(C(=O)Nc2ccccc2C(=O)N/N=C/c2ccc(O)c(OC)c2)cc1,3.55 µM (active)
15,COc1cc(CN(C(=O)c2ccccc2Br)c2ccccn2)cc(OC)c1OC,inactive
16,O=C(NCc1ccccn1)[C@]1(C(F)(F)F)C[C@H](CCc2ccccc2)CCCO1,inactive
17,S=c1[nH]c(=S)c2n[nH]nc2[nH]1,inactive
18,CCN(CCCCOC(=O)c1ccc(OC)c(OC)c1)C(C)Cc1ccc(OC)cc1 (centres undefined),inactive
19,CCOc1ccc(C(O)Cn2c(=N)n(CCN3CCCCC3)c3ccccc32)cc1 (centres undefined),inactive
20,COc1ccc(-c2nc3cc(C)ccn3c2NC2CCCCC2)cc1SC1CCCCC1,inactive
21,O=C(/C(=C/c1cccc(Cl)c1)c1nc2ccccc2[nH]1)c1ccccc1,2.82 µM (active)
22,Cc1ccc(/C=N/NC(=O)COc2ccccc2-c2ccccc2)cc1,10 µM (active)

row,Compound,Potency
1,NC(Cc1ccc(F)cc1)c1csc(Nc2nncc3ccccc23)n1 (centres undefined),15.8 µM (active)
2,OC(CBr)C[n+]1cccc2cc(Br)ccc21 (centres undefined),inactive
3,COc1ccccc1NC(=O)C1=C(C)Nc2ncnn2C1c1sccc1C (centres undefined),inactive
4,CSc1nc(Nc2ccc(F)cc2)cc(-c2ccccc2)n1,inactive
5,CCCCCCCNc1ccc(/C=C/c2ccnc3ccccc23)cc1,inactive
6,COc1ccc(-n2c(=O)c3c(c4cc(OC)ccc4n3C)n(Cc3cccc(C)c3)c2=O)cc1,inactive
7,O=C(Nc1ccc(F)cc1F)c1ccc2c(=O)n3c(nc2c1)CCCCC3,inactive
8,CCc1nc2ccc(C(=O)Nc3ccc(OC)c(OC)c3)cn2c1N(C)C(=O)c1cccc(OC)c1,inactive
9,CCc1ccc(OCCCn2c(CCCNC(=O)C3CCCCC3)nc3ccccc32)cc1,inactive
10,O=C(O)C1CCC(CNS(=O)(=O)c2ccc(Br)cc2)CC1 (centres undefined),15.8 µM (active)
11,COc1cc(OC)cc(C(=O)Nc2ccc3nc(Nc4cccc(C(F)(F)F)c4)cc(C)c3c2)c1,inactive
12,Cc1cccc(CN2Cc3cccc4c3[C@H](C=CC4)CC2=S)c1,inactive
13,CSc1nnc(NC(=O)c2nc(S(=O)(=O)Cc3ccc(C)cc3)ncc2Cl)s1,15.8 µM (active)
14,Cc1c(CN2CCC(CO)(CCOc3ccccc3)CC2)[nH]c2ccc(Cl)cc12,20 µM (active)
15,CC(C)(C)C1CCC(NC(=O)c2cnn3c2NC(=C2CC2)C=C3C(F)F)CC1 (centres undefined),inactive
16,CCc1ccc(NC(=O)c2cc3c(=O)n(Cc4cccnc4)ccc3nc2C)cc1,inactive
17,COC(=O)c1ccc(NC(=O)c2cc(S(=O)(=O)N3CCC(C)CC3)cn2C)cc1,inactive
18,O=C(CSc1oc(-c2ccco2)nc1S(=O)(=O)c1ccc(Cl)cc1)c1ccccc1,inactive
19,COc1ccc(CCC(=O)NCCc2csc(-c3ccc(Cl)cc3)n2)cc1,inactive
20,Cc1ccc2oc(C(=O)Nc3ccc(S(=O)(=O)N4CCCCCC4)cc3)cc(=O)c2c1,inactive
21,COc1cccc(CNC(=O)c2ccc3c(c2)N(Cc2ccc(C(F)(F)F)cc2)C(=O)c2ccccc2S3)c1OC,inactive
22,COc1ccc(Cl)cc1NC(=O)C(C)Sc1nc2c(c(=O)[nH]1)CCCC2 (centres undefined),inactive

row,Compound,Potency
1,COc1cc(OC)c(C2C=C(C(=O)O)Nc3ncnn32)cc1OC (centres undefined),inactive
2,Cc1ccccc1CNC(=O)C1CCCN(S(=O)(=O)N(C)c2ccc(F)cc2)C1 (centres undefined),inactive
3,COc1ccc(C(=O)NCC(=O)N/N=C/c2ccc([N+](=O)[O-])s2)cc1OC,11.2 µM (active)
4,COc1cc2nc(NCC(C)c3ccccc3)n3nc(-c4ccccc4)nc3c2cc1OC (centres undefined),inactive
5,Cc1ccc(S(=O)(=O)Oc2ccc(/C=N/NC(=O)c3c(Cl)cnn3C)cc2)cc1,inactive
6,CN1C(=O)c2[nH]nc(-c3ccc(F)cc3)c2C1c1ccccn1 (centres undefined),inactive
7,COc1ccc(N(CC(=O)Nc2cc(OC)cc(OC)c2)S(=O)(=O)c2c(C)n[nH]c2C)cc1,inactive
8,CCC(=O)c1ccc(N2CCN(C(=O)c3cc([N+](=O)[O-])ccc3F)CC2)c(F)c1,inactive
9,CCOC(=O)c1c(S(=O)(=O)N2CCC(C(=O)NCc3ccccc3OC)CC2)c(C)n(C)c1C,inactive
10,CC(C)(C)c1ccc(C(=O)Nc2ccc3c(c2)CCCN3C(=O)c2cccs2)cc1,inactive
11,O=C(COc1cccc(F)c1)Oc1ccc(C(=O)c2ccccc2)cc1,inactive
12,Cc1cccc(-n2ncc(Cl)c(Cl)c2=O)c1,11.2 µM (active)
13,CNCCCOc1cc2nc(N3CCCN(C)CC3)nc(NC3CCN(C)CC3)c2cc1OC,inactive
14,Cc1ccc(N(C)C(=O)C2CCN(S(=O)(=O)c3ccc4c(c3)CCCN4C(=O)C3CCC3)CC2)cc1,inactive
15,CN(C)c1ccc(/C=C/C=C/c2ccnc3ccccc23)cc1,inactive
16,c1ccc(C[C@H]2CNCCN2CCC23CC4CC(CC(C4)C2)C3)cc1,inactive
17,O=C(NCc1ccccc1)C1CCN(S(=O)(=O)c2ccc3[nH]c(=O)ccc3c2)CC1,inactive
18,Oc1c(Cl)cc(Cl)c(Cl)c1Cc1c(O)c(Cl)cc(Cl)c1Cl,10 µM (active)
19,CS(=O)c1ccc(/C=C2\C=Cc3ccccc32)cc1 (centres undefined),inactive
20,Cc1cccc(N2CCN(C(=O)c3ccc4c(c3)CCN4S(=O)(=O)c3ccccc3)CC2)c1C,inactive

# Source: PubChem BioAssay AID588856 (National Center for Advancing Translational Sciences (NCATS), 2011)
